Measured values from PubChem BioAssay (NCATS).
Inconclusive results are not listed. Values without a mark were called inactive. The source made the active and inactive calls. The call rests on the fitted dose curve; in most records, active means well fitted cell-killing curve with a large enough effect; inconclusive means small, poorly fitted or top-dose-only effect, or effect the other way; inactive means flat fitted curve, though single readings scatter. Where a SMILES comes first, the peptide text is derived from it. [ ]: non-standard residue; d: D form. pGlu = O=C1CC[C@@H](C(=O)O)N1; Thz = O=C(O)[C@@H]1CSCN1

System: HeLa
Experiment: Primary qHTS to identify gynecologic anti-cancer compounds using libraries of approved drugs and bioactive compounds (AID 1345084); further: nearly all actives have a fitted effect of over 55% in size
Conditions: Gynecologic cancer cell panel viability, ATPlite luminescence, 48 h; series mostly up to 57.5 µM; activity change, negative = cytotoxicity: at the top concentration
Summary of the method: (§1)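 Measured: luminescence after ATPlite addition (15 min, RT). Exposure: 48 h, 37 C, 5% CO2.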
On the % scale 0 is the no-effect control and ±100 the full control effect; potency means the concentration at half of the fitted maximal effect.

| SMILES | activity change, negative = cytotoxicity | Potency |
| --- | --- | --- |
| O=Cc1ccc(O)c(O)c1O | -3.79% | – |
| CN1[C@@H]2CC[C@H]1CC(OC(=O)C(CO)c1ccccc1)C2 (stereo not given in full) | 6.52% | – |
| O=C(O)c1cc(O)c(O)c(O)c1 | -2.93% | – |
| Cc1[nH]cnc1CN1CCc2c(c3ccccc3n2C)C1=O | 0.543% | – |
| O=c1cc(-c2ccccc2)oc2ccccc12 | – | 15800 nM (active) |
| O=C(O)CC1CC(c2ccccc2)=NO1 (stereo not given) | 6.02% [at 25.3 µM] | – |
| CN(CCCOc1ccc(Cc2ccccc2)cc1)CCC(=O)O | 18.6% | – |
| COC(=O)C1=C(C)NC(C)=C(C(=O)OCC(C)C)C1c1ccccc1[N+](=O)[O-] (stereo not given) | -1.08% | – |
| O=C(O)[C@H](CC(=O)N1C[C@H]2CCCC[C@H]2C1)Cc1ccccc1 | -1.6% | – |
| NC(=O)C(c1ccccc1)(c1ccccc1)[C@@H]1CCN(CCc2ccc3c(c2)CCO3)C1 | -6.34% | – |
| Nc1ccc(O)c([N+](=O)[O-])c1 | -8.15% [at 116 µM] | – |
| O=c1[nH]c2ccccc2n1CCCN1CCN(C(c2ccccc2)c2ccccc2)CC1 | -28.8% | – |
| O=C(Nc1ccc2c(c1)CCN(Cc1ncn[nH]1)C2)c1ccccc1-c1ccc(C(F)(F)F)cc1 | 0.585% | – |
| Nc1ccc([N+](=O)[O-])cc1O | -34.9% [at 116 µM] | – |
| CC(=O)O[C@H]1C[C@@]2(C)[C@@H](C[C@@H](O)[C@H]3[C@@]4(C)CC[C@@H](O)[C@@H](C)[C@@H]4CC[C@@]32C)/C1=C(\CCC=C(C)C)C(=O)O | 14.3% | – |
| COc1cc(CNC(=O)CCCC/C=C/C(C)C)ccc1O | 1.5% | – |
| Fc1ccc2[nH]c(CN3CCN(c4ccccn4)CC3)cc2c1 | -3.11% | – |
| O=C(Nc1ccc2[nH]ncc2c1)C1CCC1 | 4.16% | – |

| SMILES | activity change, negative = cytotoxicity | Potency |
| --- | --- | --- |
| Cc1cc(O)c2ccccc2c1O | -5.89% | – |
| O=[N+]([O-])c1ccc(CNc2nc(NCc3cccc(C(F)(F)F)c3)nc3nc[nH]c23)cc1 | 0.652% | – |
| O=C(O)/C=C\C(=O)O | 11.2% | – |
| CCCCN(CC)c1nc(C)nc2c1c(C)cn2-c1c(C)cc(C)cc1C | 10.5% | – |
| CC(C(=O)O)c1ccc(C(=O)c2ccccc2)s1 (stereo not given) | -1.1% | – |
| O=C1CN(/N=C/c2ccc([N+](=O)[O-])o2)C(=O)N1 | -12.4% | – |
| CCCSc1ccc2nc(NC(=O)OC)[nH]c2c1 | – | 2000 nM (active) |
| CC1(C)[C@@H](O[C@H]2O[C@H](C(=O)O)[C@@H](O)[C@H](O)[C@H]2O[C@@H]2O[C@H](C(=O)O)[C@@H](O)[C@H](O)[C@H]2O)CC[C@]2(C)[C@H]3C(=O)C=C4[C@@H]5C[C@@](C)(C(=O)O)CC[C@]5(C)CC[C@@]4(C)[C@]3(C)CC[C@@H]12 | 17.4% [at 25.3 µM] | – |
| COc1ccc(/C=C/C(=O)Nc2ccccc2C(=O)O)cc1OC | -3.47% | – |
| CC(C(=O)O)c1ccc(C(=O)c2cccs2)cc1 (stereo not given) | 14.5% | – |
| Clc1ccccc1-c1nc(-c2ccncc2)no1 | – | 28200 nM (active) |
| COC(=O)C1=C(C)NC(C)=C(C(=O)OC)C1c1cccc(NC(=O)NCCCN2CCC(c3cccc(OC)c3)CC2)c1 | -5.92% | – |
| O=C1CC[C@@H](C(=O)N2CSC[C@H]2C(=O)O)N1 ([pGlu]-[Thz]-OH) | 8.14% | – |
| CC1(C)S[C@@H]2[C@H](NC(=O)[C@H](N)c3ccccc3)C(=O)N2[C@H]1C(=O)O | 8.9% | – |
| COC(=O)Nc1nc2ccc(C(=O)C3CC3)cc2[nH]1 | – | 2000 nM (active) |
| Oc1c(Br)cc(Br)c2cccnc12 | -45% | – |
| S=c1[nH]c2ccccc2s1 | -7.23% [at 116 µM] | – |

System: Hek293T
Experiment: as above
Conditions: Gynecologic cancer cell panel viability, ATPlite luminescence, 48 h, control line for the selectivity index; series mostly up to 57.5 µM; activity change, negative = cytotoxicity: at the top concentration
Summary of the method: as §1

| SMILES | activity change, negative = cytotoxicity | Potency |
| --- | --- | --- |
| O=Cc1ccc(O)c(O)c1O | 7.93% | – |
| CN1[C@@H]2CC[C@H]1CC(OC(=O)C(CO)c1ccccc1)C2 (stereo not given in full) | 3.13% | – |
| O=C(O)c1cc(O)c(O)c(O)c1 | 3.38% | – |
| Cc1[nH]cnc1CN1CCc2c(c3ccccc3n2C)C1=O | -1.88% | – |
| O=C(O)CC1CC(c2ccccc2)=NO1 (stereo not given) | -0.048% [at 25.3 µM] | – |
| CN(CCCOc1ccc(Cc2ccccc2)cc1)CCC(=O)O | 5.13% | – |
| COC(=O)C1=C(C)NC(C)=C(C(=O)OCC(C)C)C1c1ccccc1[N+](=O)[O-] (stereo not given) | 2.44% | – |
| O=C(O)[C@H](CC(=O)N1C[C@H]2CCCC[C@H]2C1)Cc1ccccc1 | -5.89% | – |
| NC(=O)C(c1ccccc1)(c1ccccc1)[C@@H]1CCN(CCc2ccc3c(c2)CCO3)C1 | -10.3% | – |
| C#C[C@]1(O)CC[C@H]2[C@@H]3CCc4cc(O)ccc4[C@H]3CC[C@@]21C | -15% | – |
| Nc1ccc(O)c([N+](=O)[O-])c1 | -0.933% [at 116 µM] | – |
| O=C(Nc1ccc2c(c1)CCN(Cc1ncn[nH]1)C2)c1ccccc1-c1ccc(C(F)(F)F)cc1 | 4.22% | – |
| Nc1ccc([N+](=O)[O-])cc1O | -8.28% [at 116 µM] | – |
| CC(=O)O[C@H]1C[C@@]2(C)[C@@H](C[C@@H](O)[C@H]3[C@@]4(C)CC[C@@H](O)[C@@H](C)[C@@H]4CC[C@@]32C)/C1=C(\CCC=C(C)C)C(=O)O | -0.499% | – |
| COc1cc(CNC(=O)CCCC/C=C/C(C)C)ccc1O | 3.88% | – |
| Fc1ccc2[nH]c(CN3CCN(c4ccccn4)CC3)cc2c1 | 8.11% | – |
| O=C(Nc1ccc2[nH]ncc2c1)C1CCC1 | 3.5% | – |
| Cc1cc(O)c2ccccc2c1O | -12.2% | – |
| O=[N+]([O-])c1ccc(CNc2nc(NCc3cccc(C(F)(F)F)c3)nc3nc[nH]c23)cc1 | 11% | – |
| O=C(O)/C=C\C(=O)O | 0.0284% | – |
| CCCCN(CC)c1nc(C)nc2c1c(C)cn2-c1c(C)cc(C)cc1C | 6.78% | – |
| CC(C(=O)O)c1ccc(C(=O)c2ccccc2)s1 (stereo not given) | -7.55% | – |
| CCCSc1ccc2nc(NC(=O)OC)[nH]c2c1 | – | 891 nM (active) |
| CC1(C)[C@@H](O[C@H]2O[C@H](C(=O)O)[C@@H](O)[C@H](O)[C@H]2O[C@@H]2O[C@H](C(=O)O)[C@@H](O)[C@H](O)[C@H]2O)CC[C@]2(C)[C@H]3C(=O)C=C4[C@@H]5C[C@@](C)(C(=O)O)CC[C@]5(C)CC[C@@]4(C)[C@]3(C)CC[C@@H]12 | -3.26% [at 25.3 µM] | – |
| COc1ccc(/C=C/C(=O)Nc2ccccc2C(=O)O)cc1OC | -9.11% | – |
| CC(C(=O)O)c1ccc(C(=O)c2cccs2)cc1 (stereo not given) | 3.85% | – |
| COC(=O)C1=C(C)NC(C)=C(C(=O)OC)C1c1cccc(NC(=O)NCCCN2CCC(c3cccc(OC)c3)CC2)c1 | -2.58% | – |
| O=C1CC[C@@H](C(=O)N2CSC[C@H]2C(=O)O)N1 ([pGlu]-[Thz]-OH) | -0.305% | – |
| CC1(C)S[C@@H]2[C@H](NC(=O)[C@H](N)c3ccccc3)C(=O)N2[C@H]1C(=O)O | 2.65% | – |
| S=c1[nH]c2ccccc2s1 | 5.76% [at 116 µM] | – |
